Results: PubChem BioAssay (NCI)
Compounds without any hit were thinned out: in the full panel of roughly 83,000, 20% have a hit.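 48-hour exposure, single concentration, 96-well plates; percent growth endpoint where 0 means no net growth. Active: below 10.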 Unmarked numbers belong to inactive results. Active and inactive are the calls of the source.

What was measured:
Test in all cases: NCI-60 one-dose screen, 48 h (100 = growth as untreated, 0 = no growth, -100 = all killed)
Conditions in all cases: 10 µM unless noted
DU-145 prostate = test system: DU-145 prostate
K-562 leukemia = test system: K-562 leukemia
MALME-3M melanoma = test system: MALME-3M melanoma
MDA-MB-231 breast = test system: MDA-MB-231 breast
RXF 393 renal = test system: RXF 393 renal
SF-268 CNS = test system: SF-268 CNS
SF-295 CNS = test system: SF-295 CNS
SF-539 CNS = test system: SF-539 CNS
UACC-257 melanoma = test system: UACC-257 melanoma
M14 melanoma = test system: M14 melanoma
HCT-15 colon = test system: HCT-15 colon
HT29 colon = test system: HT29 colon
SNB-75 CNS = test system: SNB-75 CNS
SNB-19 CNS = test system: SNB-19 CNS
U251 CNS = test system: U251 CNS
PC-3 prostate = test system: PC-3 prostate
SK-MEL-5 melanoma = test system: SK-MEL-5 melanoma
UACC-62 melanoma = test system: UACC-62 melanoma
LOX IMVI melanoma = test system: LOX IMVI melanoma
SK-MEL-28 melanoma = test system: SK-MEL-28 melanoma

Structure (SMILES) | growth (DU-145 prostate) | growth (K-562 leukemia) | growth (MALME-3M melanoma) | growth (MDA-MB-231 breast) | growth (RXF 393 renal) | growth (SF-268 CNS) | growth (SF-295 CNS) | growth (SF-539 CNS) | growth (UACC-257 melanoma) | growth (M14 melanoma) | growth (HCT-15 colon) | growth (HT29 colon) | growth (SNB-75 CNS) | growth (SNB-19 CNS) | growth (U251 CNS) | growth (PC-3 prostate) | growth (SK-MEL-5 melanoma) | growth (UACC-62 melanoma) | growth (LOX IMVI melanoma) | growth (SK-MEL-28 melanoma)
CC[N+]1(CC)CC[N+]2(CCCC(C)CC2)CC1 (stereo not given) | 111% | 107% | 97.6% | 106% | 113% | 108% | 98.8% | 99.2% | 98.2% | 106% | 104% | 99.7% | 115% | 102% | 111% | 96.6% | 104% | 100% | 105% | 104%
CCOC(=O)c1c(C)nc2ccccc2c1/C=C/c1ccccc1 | 91.9% | 44.4% | 111% | 81.9% | 113% | 85.4% | 66.4% | 89% | 76.6% | 82.8% | 64.3% | 82.6% | 80.1% | 77.3% | 79.7% | 69.9% | -0.202% (active) | 52.2% | 71.8% | 102%
C=CN(C(=O)N1CCN(c2cc3c(cc2F)c(=O)c(C(=O)O)cn3C2CC2)CC1)c1nc(-c2ccc(OC)cc2)cs1 | 30.9% | 21.9% | 42.7% | 22.1% | 20% | 29.6% | 11.8% | 25.8% | 26.9% | 32.1% | 13.6% | 15.4% | 23.6% | 19.2% | 13.4% | 16.4% | -7.22% (active) | 16.4% | 1.92% (active) | 45.7%
CS(=O)(=O)c1ccc(NC(=O)c2ccccc2)nc1 | 108% | 100% | 108% | 99.1% | 106% | 107% | 106% | 104% | 95.6% | 115% | 104% | 83.6% | 104% | 95.7% | 102% | 93.6% | 101% | 95.4% | 98.6% | 112%
COc1ccc(C2=CC(c3cc(OC)c(OC)c(OC)c3)n3ncnc3N2)cc1 (stereo not given) | -24.7% (active) | 9.56% (active) | 75.8% | 8.42% (active) | 71.1% | 31.4% | 13.5% | -1.69% (active) | 56.5% | -2.18% (active) | 14.5% | 1.66% (active) | 40.4% | 36% | 6.34% (active) | 21.7% | 1.68% (active) | 51.9% | 22.2% | 54.3%
CNC(=O)c1ccccc1Nc1nc(Nc2cc(OC)c(OC)c(OC)c2)ncc1Br | 9.08% (active) | 8.02% (active) | -39.5% (active) | -3.87% (active) | -64.8% (active) | -32.7% (active) | -6.65% (active) | -79.2% (active) | -30.9% (active) | -52.9% (active) | 3.34% (active) | -0.259% (active) | -55% (active) | 6.35% (active) | -9.93% (active) | 61.4% | -22.3% (active) | -69.6% (active) | -60.3% (active) | -13.6% (active)
CCOC(=O)c1c(C)nc2c(c1N)/C(=C/c1ccc(OC)cc1)C(=O)N2Cc1ccccc1 | 60.7% | 46.5% | 64.5% | 57.8% | 71.4% | 62.3% | 68.7% | 87.5% | 49.6% | 71.3% | 41% | 34% | 73.3% | 77.7% | 50.7% | 58.4% | 61.8% | 48.8% | 55.6% | 78.5%
COc1ccc(/C=C/C(c2cc(OC)c(OC)c(OC)c2)n2cncn2)cc1 (stereo not given) | 61.2% | 17.7% | 61.3% | 50.1% | 46.5% | 57.1% | 22.5% | 56.5% | 46.4% | 17.9% | 31.1% | 4.96% (active) | 51.3% | 49% | 31.8% | 31.2% | 33% | 33.8% | 50% | 62.6%
COC(=O)CC[C@@H]1O[C@@H](c2ccc(F)cc2)[C@@H](O)[C@H]1O | 112% | 109% | 101% | 117% | 112% | 103% | 104% | 102% | 107% | 92.9% | 105% | 108% | 90.1% | 108% | 109% | 96.8% | 95.7% | 106% | 99.8% | 102%
O=C(NNC(=O)c1ccc(NC(=O)c2ccccn2)cc1)Nc1ccc2ccccc2c1 | 110% | 106% | 123% | 115% | 116% | 101% | 103% | 69% | 120% | 115% | 105% | 109% | 109% | 91.8% | 101% | 107% | 102% | 108% | 115% | 110%
COc1ccc(C(=O)/C=C/c2ccc(Cl)cc2)cc1S(=O)(=O)Nc1c(N)nc(SC)[nH]c1=O | 88.3% | 3.84% (active) | 90.1% | 68.2% | 92% | 45.3% | 90.1% | -5.49% (active) | 90.9% | 74.7% | 65.7% | 31.3% | 33.4% | 8.18% (active) | -4.2% (active) | 39.1% | 74.1% | 62.3% | 2.64% (active) | 97.4%
CCN1CCN(CC(=O)Nc2ccc(-c3cn4c(n3)sc3cc(Oc5ccnc(C(=O)NC)c5)ccc34)cc2)CC1 | 105% | -11.1% (active) | 87.7% | 85.1% | 69.2% | 87.2% | 65.4% | 65.4% | 96.2% | 73.8% | 77.3% | -21.8% (active) | 82.9% | 98.6% | 64.8% | 65.8% | 88.3% | 66.9% | -80.4% (active) | 74.6%
CC(=O)OC(c1ccccc1)C1CCOC1=O (stereo not given) | 115% | 108% | 107% | 103% | 101% | 110% | 94.6% | 101% | 102% | 99.9% | 97.1% | 99.5% | 79.2% | 109% | 99.1% | 100% | 102% | 87.2% | 96.7% | 113%
CN1CCN(Cc2ccc(NC(=O)c3cncc(C#Cc4cnc(N)c5ncccc45)c3)cc2C(F)(F)F)CC1 | 18.1% | 13.9% | -73.5% (active) | -78.7% (active) | -83.9% (active) | -18.1% (active) | 31.2% | -87% (active) | 17.1% | -87% (active) | -30.2% (active) | -50.2% (active) | -76.8% (active) | 44.3% | -37.6% (active) | 13.6% | -91.9% (active) | 6.71% (active) | -83.6% (active) | -86.8% (active)
COC(=O)c1nc(-c2ccccc2)oc1S(=O)(=O)NCC(c1ccc(Cl)cc1)N1CCOCC1 (stereo not given) | 78.2% | 13.4% | 76.9% | 75.8% | 83.6% | 77% | 101% | 92.3% | 87.3% | 35% | 44.2% | 40% | 94.3% | 89.4% | 72.8% | 50% | 86.4% | 80.9% | 48.7% | 94.3%
